From PubChem BioAssay (EPA / NIEHS)
Active and inactive are the calls of the source. The calls were made as follows: active = hit-call score of the fitted dose curve at least 0.9, where 1 is the maximum; inactive = score below 0.9.

assay: BSK_3C_TissueFactor: BioMAP Diversity Plus: 3C Assay for Tissue Factor Biomarker Activity (AID 2282997); settings: BioMAP 3C HUVEC, tissue factor biomarker readout; actives raise or lower the signal
Method in brief: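 Human vascular primary cells (umbilical vein endothelium) received test chemical; Tissue Factor was determined by ELISA at 24 h, and both gain and loss of signal versus DMSO were fitted.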

| Compound | outcome | AC50 |
| --- | --- | --- |
| CCCCCCCCCCCC#N | inactive |  |
| CC(C)CCCCCCCOC(=O)c1ccccc1C(=O)OCCCCCCCC(C)C | inactive |  |
| O=[N+]([O-])C=Cc1ccccc1 |  | 4.68 µM (active) |
| O=[N+]([O-])c1ccc(Cl)cc1 | inactive |  |
| Nc1ccc(-c2ccc(N)c(N)c2)cc1N |  | 5.26 µM (active) |

assay: BSK_3C_uPAR: BioMAP Diversity Plus: 3C Assay for Urokinase-type plasminogen activator receptor (uPAR) Biomarker Activity (AID 2282998); settings: BioMAP 3C HUVEC, uPAR biomarker ELISA; actives raise or lower the signal
Method in brief: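 A multiplexed primary-cell system built on human umbilical vein endothelium was used, with chemical present for 24 h before reading. Cell-surface uPAR was detected by ELISA; signal change in either direction counted against DMSO.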

| Compound | AC50 | outcome |
| --- | --- | --- |
| CCCCCCCCCCCC#N | 37.8 µM (active) |  |
| CC(C)CCCCCCCOC(=O)c1ccccc1C(=O)OCCCCCCCC(C)C |  | inactive |
| O=[N+]([O-])C=Cc1ccccc1 | 5.53 µM (active) |  |
| O=[N+]([O-])c1ccc(Cl)cc1 |  | inactive |
| Nc1ccc(-c2ccc(N)c(N)c2)cc1N |  | inactive |

assay: BSK_4H_Eotaxin3: BioMAP Diversity Plus: 4H Assay for Eotaxin 3 Biomarker Activity (AID 2283000); settings: primary human endothelial cells (HUVEC); actives raise or lower the signal;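 as to outcome: CCL26 protein level quantified by ELISA in parallel with SRB cytotoxicity check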
Method in brief: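 Readout is Eotaxin-3 (CCL26) level by ELISA in primary human umbilical vein endothelial cells harvested 24 h after chemical exposure; activity fitted in both directions against DMSO control.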

| Compound | AC50 | outcome |
| --- | --- | --- |
| CCCCCCCCCCCC#N | 27.5 µM (active) |  |
| CC(C)CCCCCCCOC(=O)c1ccccc1C(=O)OCCCCCCCC(C)C |  | inactive |
| O=[N+]([O-])C=Cc1ccccc1 | 9.12 µM (active) |  |
| O=[N+]([O-])c1ccc(Cl)cc1 |  | inactive |
| Nc1ccc(-c2ccc(N)c(N)c2)cc1N |  | inactive |
